The values that follow come from ChEMBL document CHEMBL1201862, “PubChem BioAssay data set” (2004).

In all, about 400,000 compounds went through this assay and about 2,100 (0.53%) were called active. Roughly 14% stayed inconclusive and do not appear here. How the calls were made is not given here. The entries come from a sample that favours actives as a whole.

Sequence of Ataxin-2 (Homo sapiens) (Q99700 whole entry): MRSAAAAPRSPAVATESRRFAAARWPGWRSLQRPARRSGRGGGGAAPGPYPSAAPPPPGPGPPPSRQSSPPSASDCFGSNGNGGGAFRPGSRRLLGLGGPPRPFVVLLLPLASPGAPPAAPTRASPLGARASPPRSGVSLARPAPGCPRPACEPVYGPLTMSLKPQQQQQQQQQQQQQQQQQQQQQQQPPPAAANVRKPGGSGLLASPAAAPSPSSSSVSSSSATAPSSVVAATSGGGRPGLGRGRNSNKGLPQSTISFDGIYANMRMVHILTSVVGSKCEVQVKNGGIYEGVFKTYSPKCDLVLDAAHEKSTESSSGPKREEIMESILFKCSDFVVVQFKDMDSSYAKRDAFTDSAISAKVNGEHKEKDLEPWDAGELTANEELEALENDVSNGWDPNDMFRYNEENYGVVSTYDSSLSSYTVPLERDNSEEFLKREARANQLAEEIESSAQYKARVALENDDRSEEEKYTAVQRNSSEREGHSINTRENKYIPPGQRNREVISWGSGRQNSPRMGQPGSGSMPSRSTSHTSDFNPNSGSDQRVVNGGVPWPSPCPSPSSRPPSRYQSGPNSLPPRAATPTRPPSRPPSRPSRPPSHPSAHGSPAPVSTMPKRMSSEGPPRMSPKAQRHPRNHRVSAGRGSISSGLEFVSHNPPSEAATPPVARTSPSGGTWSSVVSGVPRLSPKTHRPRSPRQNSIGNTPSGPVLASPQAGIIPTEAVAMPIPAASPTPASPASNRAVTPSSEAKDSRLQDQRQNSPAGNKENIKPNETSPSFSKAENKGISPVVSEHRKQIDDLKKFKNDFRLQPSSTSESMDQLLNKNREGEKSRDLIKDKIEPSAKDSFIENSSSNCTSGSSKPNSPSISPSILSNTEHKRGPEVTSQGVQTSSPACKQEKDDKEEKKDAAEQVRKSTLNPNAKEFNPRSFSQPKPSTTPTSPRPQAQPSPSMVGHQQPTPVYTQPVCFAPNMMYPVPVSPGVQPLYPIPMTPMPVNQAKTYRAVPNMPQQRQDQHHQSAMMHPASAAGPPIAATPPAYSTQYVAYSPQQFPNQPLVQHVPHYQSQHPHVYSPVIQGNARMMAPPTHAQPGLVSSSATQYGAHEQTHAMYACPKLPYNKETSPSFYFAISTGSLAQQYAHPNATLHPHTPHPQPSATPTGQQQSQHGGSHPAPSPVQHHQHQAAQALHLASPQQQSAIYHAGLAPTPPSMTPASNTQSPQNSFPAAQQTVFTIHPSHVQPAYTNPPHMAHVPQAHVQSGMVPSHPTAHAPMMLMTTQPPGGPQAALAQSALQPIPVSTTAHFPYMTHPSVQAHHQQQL

The test has as its target Ataxin-2 (Homo sapiens) (UniProt Q99700). Description: qHTS for Inhibitors of ATXN expression. The class given is functional.
In the case of `O=C(O)c1cccc(NC(=O)c2cc3cc(Br)cc(Br)c3oc2=O)c1`, the Potency entry was “inactive”. The result for `O=S(=O)(N/N=C1\CCCc2ccccc21)c1ccccc1` reads “inactive”; that for `O=C(N/C(=C/c1ccccc1Cl)C(=O)N1CCCC1)c1ccccc1`, “inactive”. The value for `COc1ccccc1OCCCC(=O)NCc1ccco1` was “inactive”; that for `COc1ccc(C2C=C(c3ccc(C)c(C)c3)Nc3ncnn32)c(OC)c1OC` (configuration not stated) was “inactive”; that for `CC(=O)Nc1ccc(CNc2nc(NCCN(C)C)nc3cc(-c4ccccc4)sc23)cc1` was 31.6 µM (active). The value for `FC(F)(F)c1cnc(NNC(=S)Nc2ccccc2)c(Cl)c1` was “inactive”. As to `Cc1ccc(-n2nc(C)c3c(C(=O)OCC(=O)N(C)C4CCS(=O)(=O)C4)cc(-c4ccccc4)nc32)cc1` (configuration not stated), the Potency result is “inactive”. `CCCCn1c(CNC(=O)C23CC4CC(CC(C4)C2)C3)nnc1SCC(=O)Nc1ccc(C)cc1`: the Potency was 35.5 µM (active). The result for `COc1cccc2sc3cc(NCC[C@@H]4CCCN4C)ccc3c(=O)c12` reads “inactive”; that for `O=C(C(Cc1ccccc1)n1cccc1)N1CCCCC1` (configuration not stated), “inactive”; that for `CC(C(=O)N1CCCCCC1)c1ccc([N+](=O)[O-])cc1` (configuration not stated), “inactive”.

Consider `COCc1c(C(=O)N/N=C/c2c[nH]c3ccccc23)nnn1-c1nonc1N`, for which the Potency result was “inactive”. The value for `COc1cccc(C(=O)Oc2ccc3ccc(=O)oc3c2)c1` was “inactive”; that for `O=C(Oc1cc2oc(=O)c3c(c2cc1Cl)CCCC3)c1cccs1` was “inactive”.

As to `Cc1[nH]c2ccccc2c1/C=N/Nc1ccc([N+](=O)[O-])cc1`, the Potency result is “inactive”. The value for `COCCCNC(=O)c1ccc2c3c(onc13)-c1ccccc1C2=O` was 29.9 µM (active); that for `COc1cc(Cl)cc(/C=N\NC(=O)c2ccc3c(c2)OCO3)c1O` was “inactive”. The result for `O=C(NCC1CCCO1)c1nn2c(C(F)(F)F)cc(-c3cccs3)nc2c1Br` (configuration not stated) reads “inactive”; that for `COc1ccccc1/N=C/c1c(C)c(C#N)c2nc3ccccc3n2c1O`, “inactive”; that for `CSc1nc2sc3c(c2c(=O)n1CC(C)C)CC(C)(C)OC3`, “inactive”.

Consider `O=[N+]([O-])c1ccc(N(c2ccccc2)c2ccccc2)cc1`, for which the Potency result was “inactive”.

In the case of `COc1ccc2nc(NN=C3C(=O)CC(C)(C)CC3=O)sc2c1`, the Potency is 33.6 µM (active). The value for `N#Cc1cc(-c2ccccc2)[nH]c1-c1nccc2ccccc12` was “inactive”; that for `CC1CCN(S(=O)(=O)c2ccc(NC(=O)CN3CCCC3)cc2)CC1` was “inactive”. The value for `O=C(O)c1cc2c(cc1NC(=O)C1CCCC1)OCCO2` was “inactive”; that for `CC(=O)c1sc(N/N=C/c2ccc(C(C)C)cc2)nc1C` was “inactive”; that for `O=C(N/N=C1/C(=O)c2cccc3cccc1c23)c1ccc(Cl)cc1` was 35.5 µM (active). The value for `Cc1c(-c2cccc(NC(=O)c3ccco3)c2)nc2ncccn12` was “inactive”; that for `Nc1nc2nccc(-c3cccnc3)n2n1` was “inactive”.

As to `CC1(C)Cc2nc(Cl)c(C(N)=O)cc2CO1`, the Potency result is “inactive”. For `O=C(NCCc1ccccc1)C(=O)NCC1OCCN1S(=O)(=O)c1ccc(Br)cc1` (configuration not stated), the Potency entry is “inactive”. For the compound `CC[n+]1c(/C=C/c2ccc(N(C)C)cc2)ccc2ccccc21`, the Potency is 10 µM (active).

Consider `CCOC(=O)N1CCN(CC(O)COc2cc(C)cc(C)c2)CC1` (configuration not stated), for which the Potency entry was “inactive”. For the compound `COc1cccc(NC(=O)N2CCCC2C(=O)Nc2cc(C)ccc2OC)c1` (configuration not stated), the Potency result was “inactive”. The result for `Cc1ccc2nc3c(cc(C(=O)NCCc4ccccc4)c(=N)n3CC3CCCO3)c(=O)n2c1` (configuration not stated) reads “inactive”.

For the compound `COc1ccc(C(=O)Nc2ccc3ccccc3c2)c(OC)c1`, the Potency result is “inactive”. The value for `COc1ccc(C2CC(c3ccccc3)=NN2c2ccc(Cl)c(C(=O)O)c2)cc1` (configuration not stated) was “inactive”; that for `O=C(Cc1csc(Nc2nc(S)nc3ccccc23)n1)N1CCN(c2cccc(C(F)(F)F)c2)CC1` was “inactive”; that for `O=C(NC(=O)c1c(F)cccc1F)O/N=C1\CCCc2occc21` was “inactive”. The value for `Cc1ccc(-c2nnc(NC3CCCCC3)c3ccccc23)cc1S(=O)(=O)N1CCN(C)CC1` was 11.2 µM (active); that for `C(=Cc1c[nH]c2ccccc12)c1ccc2ccccc2n1` was “inactive”. The result for `O=c1nc2ccc(Cl)cn2c2ccc(S(=O)(=O)N3CCOCC3)cc12` reads “inactive”; that for `Cc1cc(Cl)ccc1C(=O)C1CCCN(C(=O)/C=C/c2cnn(C)c2)C1` (configuration not stated), “inactive”; that for `CN(CCCC(=O)N1CCN(c2ncccn2)CC1)S(=O)(=O)c1ccc(F)cc1`, “inactive”. `Cc1c2ccccc2nc2c(F)c(N(C)C)c(F)c(F)c12`: the Potency entry is “inactive”. The result for `CC(C)(C)OC(=O)NNc1c2ccccc2nc2ccccc12` reads “inactive”; that for `CC(C)(C)c1ccc(CN2N=Nc3ccccc3S2(=O)=O)cc1`, 39.8 µM (active). The result for `NC(=O)c1ccsc1NC(=O)COC(=O)CNC(=O)c1ccc(F)cc1` reads “inactive”; that for `Cc1nc2c(S(=O)(=O)c3ccccc3)cnn2c(C)c1C`, “inactive”; that for `O[C@@H]1[C@@H]2c3cc4c(cc3CN3CCC(=C[C@@H]1O)[C@H]23)OCO4`, 6.31 µM (active). The result for `c1cc2c3c(cccc3c1)C(N1CCOCC1)=N2` reads “inactive”; that for `COc1cccc(NC(=O)N(Cc2cn(C)c3ccccc23)C2CCCCCC2)c1`, 39.8 µM (active); that for `Cc1ccc(-c2nc(C[S+]([O-])CC(=O)NCCN3CCCCCC3)c(C)o2)cc1` (configuration not stated), “inactive”. In the case of `C=CCN1C(=O)/C(=C/c2ccc(O)cc2)S/C1=N/c1nccs1`, the Potency entry was “inactive”. The value for `O=C(COC(=O)COc1cccc(C(F)(F)F)c1)Nc1ccc(N2CCOCC2)cc1` was “inactive”; that for `COc1ccc(CSc2nc3ccncc3n2Cc2nc(-c3ccc(OC)c(OC)c3)oc2C)cc1` was 39.8 µM (active).

On to `CN(C(=O)c1cccc(NC(=O)Cc2ccc(NC(=O)C3CCCN(C(=O)CCc4ccccc4)C3)cc2)c1)C1CCCCC1` (configuration not stated), for which the Potency was 17.8 µM (active). In the case of `Cc1c(C(=O)/C=C/N(C)C)nnn1-c1ccc(Cl)cc1C#N`, the Potency result is “inactive”.

Take `N=c1c(C(=O)NCC2CCCO2)cc2c(=O)n3ccccc3nc2n1C1CCCC1` (configuration not stated): the Potency result was “inactive”. The value for `CC(=O)NN1C(=O)c2ccc3c4c(ccc(c24)C1=O)C(=O)N(NC(C)=O)C3=O` was 25.1 µM (active); that for `CC1(C)CC(NC(=O)c2sc3cc(Cl)ccc3c2Cl)CC(C)(C)N1` was “inactive”. The result for `Cc1cccc(Cn2c(CN3CCC(C(=O)NCc4cccnc4)CC3)cc3ccccc32)c1` reads 22.4 µM (active). `COc1ccc(NC(=O)c2cc3c(=O)n(C)c4ccccc4c3s2)cc1OC`: the Potency entry was “inactive”. Take `COc1cc(O)ccc1-c1nc2cc(C)ccn2c1Nc1ccccc1C`: the Potency was 35.5 µM (active).

Consider `C/C(=N\NC(=O)c1ccc(Br)cc1)C1C(=O)c2ccccc2C1=O`, for which the Potency is 35.5 µM (active). The value for `N#C/C(=C(/O)CCCl)c1ccccn1` was “inactive”; that for `NC(=S)NN=Cc1nccc2c(N)cccc12` was 8.91 µM (active); that for `CCOC(=O)c1nnn(-c2nonc2N)c1-c1ccc(Br)cc1` was “inactive”. In the case of `O=C(NCCS(=O)(=O)N1CCN(c2ccccc2)CC1)C1CCCCC1`, the Potency entry was “inactive”.

With `Cc1cc(/C=C2\C(=N)N3N=C(S(C)(=O)=O)SC3=NC2=O)c(C)n1Cc1ccccc1`, the Potency result is “inactive”. For `COc1ccc(-c2c(C)c3ccc(O)c(CN4CCCC4)c3oc2=O)cc1OC`, the Potency entry is “inactive”. Consider `c1ccc(CNc2nc(NCc3ccccc3)c3ccccc3n2)cc1`, for which the Potency is 39.8 µM (active).

With `COc1ccccc1OCc1ccc(C(=O)NC(C)c2ccccc2)o1` (configuration not stated), the Potency entry is “inactive”.

Regarding `CC(=O)c1c(COC(=O)c2ccc(C)cc2)nc2ccccc2[n+]1[O-]`, the Potency result is “inactive”. For `O=C(Cn1ncc(Cl)c(Cl)c1=O)NCC1CCCCC1`, the Potency was 31.6 µM (active).

Turning to `Cc1cccc(-n2cc(CNCCc3nc(C)cc(C)n3)c(-c3cccc(F)c3)n2)c1`, the Potency is 31.6 µM (active). The result for `CCOC(=O)C1=C(CN2CCN(c3ccc(OC)cc3)CC2)NC(=O)NC1c1ccc(Cl)cc1` (configuration not stated) reads 39.8 µM (active); that for `OCCCNc1nc(-c2ccccc2)c2cc(Cl)ccc2n1`, “inactive”; that for `O=C(NCCCCCCCN1CCCCCCC1)C(C1CCCCC1)C1CCCCC1`, 21.2 µM (active). The value for `CC1=CC2C(C(O)CC3(C)C2CC(C)C32OCOC23COCO3)C2(C)CC(C=O)=C(O)C=C12` (configuration not stated) was 15 µM (active). The value for `O=C(OCc1nc(O)c2c(-c3ccccc3)csc2n1)c1cc(Cl)ccc1[N+](=O)[O-]` was “inactive”. Take `CCC(/C=C1\Sc2ccc(OC)cc2N1CCO)=C\c1sc2ccc(OC)cc2[n+]1CCO`: the Potency is 17.8 µM (active). The result for `CC(=O)Nc1ccc(S(=O)(=O)Nc2nc3nc(-c4ccccc4)cc(-c4ccccc4)n3n2)cc1` reads “inactive”; that for `CCCn1nc(NC(=O)CC(C)C)c2cc3cccc(C)c3nc21`, “inactive”; that for `O=C(CSc1c2c(nc3ccc(Cl)cc13)CCCC2)NCCCN1CCOCC1`, 35.5 µM (active).

In the case of `CC(C)C(OC(=O)CN1C(=O)COc2ccccc21)C(=O)NC1CCCCC1` (configuration not stated), the Potency entry is “inactive”.

Consider `O=c1cc(C(Cl)(Cl)Cl)oc2c1ccc1ccccc12`, for which the Potency was 35.5 µM (active).

On to `CCCCCCN1C[C@@H](n2cc(COC(=O)c3ccccc3)nn2)[C@H](O)C[C@@H]1c1ccc(C)cc1`, for which the Potency is 22.4 µM (active).

In the case of `C(=NOCc1ccccc1)c1ccccn1`, the Potency result was “inactive”. The result for `CCOc1ccc(N2C(=O)/C(=C/Nc3ccnn3Cc3ccncc3)c3ccccc3C2=O)cc1` reads “inactive”; that for `CC(C)CN(CC(C)C)S(=O)(=O)c1ccc(C(=O)Nc2sc3c(c2C(N)=O)CCN(C(C)C)C3)cc1`, “inactive”. The value for `Cc1cc(=O)n2c(n1)SCOC2` was “inactive”; that for `Cc1ccc2oc(Nc3nc(C)c(C)c(C)n3)nc2c1` was “inactive”. The value for `C(=C\c1nccc2c1[nH]c1ccccc12)/c1ccccc1` was “inactive”; that for `C[C@H](CO)N1C[C@H](C)[C@@H](CN(C)Cc2ccc(Cl)c(Cl)c2)Oc2c(NC(=O)C3CC3)cccc2C1=O` was 28.2 µM (active). With `O=C(CCl)Nc1ccc2c(c1)OCO2`, the Potency was 22.4 µM (active).
